Compound activity deposited in PubChem BioAssay by several laboratories.
Peg3 prom inh-1: Peg3 promoter-driven luciferase inhibitors, primary screen, cell-based, HeLa, luciferase luminescence; HeLa PEG-Prom luciferase reporter, overnight; inhibition, % at 20 µM; 360,000 compounds, 1.7% hits; AID 588405, 2011;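 active = inhibition of at least 50% at 20 µM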
Shn3 3UTR inh: reduction of Shn3 3'UTR firefly luciferase signal, primary screen, Schnurri-3 inhibitor project, cell-based, Clone20 osteoblasts, set 2; inhibition, % at 12.5 µM; 360,000 compounds, 0.52% hits; Clone20 osteoblast Shn3 3'UTR firefly luciferase, 24 h; AID 588674, 2011;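 active = mean inhibition of at least 75% with every replicate also reaching 75%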
EBV LMP1 NFkB: EBV LMP1-driven NF-kappaB luciferase reporter inhibitors, primary screen, cell-based, luminescence, single point | LMP1-induced NF-kappaB luciferase reporter cells | inhibition, % at 12.5 µM | 350,000 compounds, 0.69% hits | AID 504558, 2011; in the data active = inhibition above about 41%
PAX8 reporter: inhibitors of PAX8-driven TPO luciferase reporter, primary screen, RMG-I cells, single concentration; SteadyGlo, 24 h; AID 652154, 2013; inhibition, % at 12.6 µM; 360,000 compounds, 1.2% hits;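 active = mean replicate inhibition at least 60% with every replicate also reaching 60%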;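 note: luciferase light reporting Pax8 driven TPO promoter activity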
HIF-2a inh: HIF-2a reporter inhibitors, primary screen, luminescence, 786-0 RCC cells; 360,000 compounds, 0.72% hits; 786-0 RCC cells HIF-2a reporter, luciferase luminescence, overnight; inhibition, % at 18.8 µM;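 active = inhibition of the luminescence signal of 40% or more relative to plate controls, in a single-dose primary screen at 18.75 µM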
TRPM1 prom inh: inhibitors of MITF-dependent TRPM1 promoter reporter, primary screen, cell-based, SK-MEL-5, single point, luciferase; SK-MEL-5 TRPM1 promoter luciferase, 24 h; inhibition, % at 12.5 µM; 330,000 compounds, 0.83% hits;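 active = mean inhibition across replicates of 60% or more, whatever share of single replicates reaches that level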
Peg3 prom inh-2: Peg3 promoter reporter inhibitors, retest, confirmation, cell-based, HeLa, luciferase reporter, single concentration; shares compounds with Peg3 prom inh-1; HeLa PEG-Prom luciferase reporter, luminescence, overnight; inhibition, % at 20 µM; 1,300 compounds, 84% hits;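 active = at 20 µM dose, 40% or more inhibition averaged across four replicates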
Hits are given with their value. In the library only some 2.8% were active in any assay of this set; here they are far more common.

How did CC(=O)C1CCC2C3CCC4CC(O)CCC4(C)C3CCC12C#N (configuration not stated) do in these assays?
Peg3 prom inh-1: inactive; Shn3 3UTR inh: inactive; EBV LMP1 NFkB: inactive; PAX8 reporter: inactive; HIF-2a inh: inactive

How did O=C(CSC1c2ccccc2-c2ccccc21)N/N=C/c1ccccc1O do in these assays?
Peg3 prom inh-1: 55; Shn3 3UTR inh: inactive; EBV LMP1 NFkB: inactive; HIF-2a inh: inactive; TRPM1 prom inh: inactive; Peg3 prom inh-2: 64

Results for CCCC#Cc1ccc([C@H]2[C@H]3CN(C(=O)Cc4ccccn4)CCCCN3[C@H]2CO)cc1 ?
PAX8 reporter: inactive

What do the screens show for `COc1ccc(-n2nnnc2C(C2CC2)N2CCC(n3c(=O)[nH]c4ccccc43)CC2)cc1` (configuration not stated)?
Peg3 prom inh-1: 58; Shn3 3UTR inh: inactive; PAX8 reporter: inactive; HIF-2a inh: inactive; Peg3 prom inh-2: 58

How did CCOc1ccc(N2C(=O)/C(=C\c3cccs3)C(=O)NC2=S)cc1 do in these assays?
PAX8 reporter: inactive

What do the screens show for `O=C(Cc1ccccn1)N1CCCCN2[C@H](CO)[C@H](c3ccc(Br)cc3)[C@@H]2C1`?
PAX8 reporter: inactive

How did O=C1NC(=O)N(Cc2ccc(F)cc2)C(=O)/C1=C\C=C\c1ccco1 do in these assays?
Peg3 prom inh-1: 62; Shn3 3UTR inh: inactive; EBV LMP1 NFkB: inactive; PAX8 reporter: inactive; HIF-2a inh: inactive; TRPM1 prom inh: 93; Peg3 prom inh-2: 66

How did CN(C)CC#Cc1ccc([C@H]2[C@@H](CO)N3CCCCN(C(=O)Cc4ccccn4)C[C@H]23)cc1 do in these assays?
PAX8 reporter: inactive

Results for CCOC(=O)[C@]12Cc3cc(C)ccc3[C@H]1N(C)C(=O)c1ccccc12 ?
PAX8 reporter: inactive; HIF-2a inh: inactive

How did Cc1ccc(-c2cc(-c3ccc(C)cc3)[n+](-c3ccccc3)c(-c3ccc(C)cc3)c2)cc1 do in these assays?
Peg3 prom inh-1: 80; Shn3 3UTR inh: 94; EBV LMP1 NFkB: 45; HIF-2a inh: 57; TRPM1 prom inh: 102; Peg3 prom inh-2: 94

Results for N#Cc1cccc(-c2ccc([C@@H]3[C@@H](CO)N4CCCCN(C(=O)Cc5cccnc5)C[C@@H]34)cc2)c1 ?
PAX8 reporter: inactive

How did COc1ccc(-n2nnnc2C(C2CC2)N2CCC3(CC2)C(=O)NCN3c2ccccc2)cc1 (configuration not stated) do in these assays?
Peg3 prom inh-1: inactive; Shn3 3UTR inh: inactive; PAX8 reporter: inactive; HIF-2a inh: inactive

Results for O=Cc1cn(Cc2ccc([N+](=O)[O-])cc2)c2ccccc12 ?
Peg3 prom inh-1: 91; Shn3 3UTR inh: inactive; EBV LMP1 NFkB: inactive; PAX8 reporter: inactive; HIF-2a inh: inactive; TRPM1 prom inh: inactive; Peg3 prom inh-2: 80

How did COC(=O)[C@@H]1[C@@H](CO)[C@@H]2Cn3c(ccc(-c4cccnc4)c3=O)[C@H]1N2CCc1ccccc1 do in these assays?
PAX8 reporter: inactive

How did CCN(CC)C(=O)c1ccc(NC(=O)Nc2ccccc2F)cc1 do in these assays?
Peg3 prom inh-1: 56; Shn3 3UTR inh: inactive; EBV LMP1 NFkB: 51; PAX8 reporter: inactive; HIF-2a inh: inactive; TRPM1 prom inh: inactive; Peg3 prom inh-2: 45

Results for COc1ccc(C=C2C(=O)NC(=S)NC2=O)cc1 ?
Peg3 prom inh-1: inactive; Shn3 3UTR inh: inactive; EBV LMP1 NFkB: inactive; PAX8 reporter: inactive; HIF-2a inh: inactive; TRPM1 prom inh: inactive

Results for CC(=O)OC1CC2(O)C3CCC4CC(O)CCC4(C)C3CCC2(C)C1C1=CC(=O)OC1 (configuration not stated) ?
Peg3 prom inh-1: 97; Shn3 3UTR inh: inactive; EBV LMP1 NFkB: 72; HIF-2a inh: 69; TRPM1 prom inh: 71; Peg3 prom inh-2: 99

How did CCCC#Cc1ccc([C@@H]2[C@@H](CO)N3CCCCN(C(=O)Cc4ccccn4)C[C@@H]23)cc1 do in these assays?
PAX8 reporter: inactive

What do the screens show for `COc1ccc(C(c2nnnn2-c2c(C)cccc2C)N2CCC(n3c(=O)[nH]c4ccccc43)CC2)cc1` (configuration not stated)?
Peg3 prom inh-1: 59; Shn3 3UTR inh: inactive; PAX8 reporter: inactive; HIF-2a inh: inactive; Peg3 prom inh-2: 48

Results for Cc1cc(N2CCNC[C@H]2C)ccc1N1CC[C@@H](O)C1 ?
PAX8 reporter: inactive

Results for O=C1NC(=S)NC(=O)C1=Cc1cccc2cc3ccccc3cc12 ?
Peg3 prom inh-1: 107; Shn3 3UTR inh: 99; EBV LMP1 NFkB: inactive; PAX8 reporter: inactive; HIF-2a inh: inactive; TRPM1 prom inh: 98; Peg3 prom inh-2: 100

Results for Cn1cccc1/C=C1/C(=O)NC(=S)N(Cc2ccc(F)cc2)C1=O ?
Peg3 prom inh-1: 106; Shn3 3UTR inh: inactive; EBV LMP1 NFkB: inactive; PAX8 reporter: inactive; HIF-2a inh: inactive; TRPM1 prom inh: inactive; Peg3 prom inh-2: 63

Results for CCC(c1nnnn1-c1ccc2c(c1)OCCO2)N1CCC(n2c(=O)[nH]c3ccccc32)CC1 (configuration not stated) ?
Peg3 prom inh-1: 79; Shn3 3UTR inh: inactive; PAX8 reporter: 85; HIF-2a inh: inactive; Peg3 prom inh-2: 80

What do the screens show for `Cc1cccc(C)c1-n1nnnc1C(c1ccccc1OC(F)(F)F)N1CCC(n2c(=O)[nH]c3ccccc32)CC1` (configuration not stated)?
Peg3 prom inh-1: 52; Shn3 3UTR inh: inactive; PAX8 reporter: inactive; HIF-2a inh: inactive; Peg3 prom inh-2: 68

Results for O=C1NC(=S)N(c2ccccc2F)C(=O)/C1=C\c1cccs1 ?
Peg3 prom inh-1: 102; Shn3 3UTR inh: inactive; EBV LMP1 NFkB: inactive; PAX8 reporter: inactive; HIF-2a inh: 84; TRPM1 prom inh: inactive; Peg3 prom inh-2: 83

What do the screens show for `COc1ccc(-c2ccc([C@@H]3[C@H]4CN(C(=O)Cc5ccncc5)CCCCN4[C@H]3CO)cc2)cc1`?
PAX8 reporter: inactive

What do the screens show for `O=C(O)[C@H]1[C@H](CO)[C@H]2Cn3c(ccc(C4=CCCCC4)c3=O)[C@@H]1N2C(=O)Cc1ccccn1`?
PAX8 reporter: inactive

Results for O=[N+]([O-])c1cc(Cl)c(O)c(-[n+]2c(-c3ccccc3)cc(-c3ccccc3)cc2-c2ccccc2)c1 ?
Peg3 prom inh-1: inactive; Shn3 3UTR inh: inactive; EBV LMP1 NFkB: inactive; PAX8 reporter: inactive; HIF-2a inh: inactive; TRPM1 prom inh: inactive
